From ChEMBL document CHEMBL2218924, “A broad activity screen in support of a chemogenomic map for kinase signalling research and drug discovery” (Biochem J, 2013)

Assays:
[1] = target: Insulin receptor (Homo sapiens) (UniProt P06213); settings: at 10 µM
[2] = target: Insulin receptor (Homo sapiens) (UniProt P06213); settings: at 1 µM
[3] = target: Insulin receptor (Homo sapiens) (UniProt P06213); settings: at 10 µM; remark: listed apart in the source
[4] = target: Interleukin-1 receptor-associated kinase 1 (Homo sapiens) (UniProt P51617); settings: at 1 µM
[5] = target: Interleukin-1 receptor-associated kinase 1 (Homo sapiens) (UniProt P51617); settings: at 10 µM
[6] = target: T1, Interleukin-1 receptor-associated kinase 4 (Homo sapiens) (UniProt Q9NWZ3); settings: at 1 µM
T1 sequence (whole entry): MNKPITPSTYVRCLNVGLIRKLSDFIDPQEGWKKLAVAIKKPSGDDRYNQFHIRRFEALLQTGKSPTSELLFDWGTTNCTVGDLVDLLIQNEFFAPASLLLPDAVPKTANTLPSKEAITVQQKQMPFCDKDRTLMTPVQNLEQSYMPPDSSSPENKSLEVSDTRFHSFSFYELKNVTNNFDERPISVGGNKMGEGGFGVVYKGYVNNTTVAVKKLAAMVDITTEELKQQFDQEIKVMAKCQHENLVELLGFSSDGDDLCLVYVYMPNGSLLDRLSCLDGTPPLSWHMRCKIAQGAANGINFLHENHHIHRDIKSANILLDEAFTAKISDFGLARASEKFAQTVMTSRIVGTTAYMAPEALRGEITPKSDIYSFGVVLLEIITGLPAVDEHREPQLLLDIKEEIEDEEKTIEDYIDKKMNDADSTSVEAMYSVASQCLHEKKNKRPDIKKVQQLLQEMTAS

[7] = target: T1, Interleukin-1 receptor-associated kinase 4 (Homo sapiens); settings: at 10 µM
[8] = target: Insulin receptor-related protein (Homo sapiens) (UniProt P14616); settings: at 1 µM
[9] = target: Insulin receptor-related protein (Homo sapiens) (UniProt P14616); settings: at 10 µM
[10] = target: T2, Tyrosine-protein kinase ITK/TSK (Homo sapiens) (UniProt Q08881); settings: at 1 µM
T2 sequence (whole entry): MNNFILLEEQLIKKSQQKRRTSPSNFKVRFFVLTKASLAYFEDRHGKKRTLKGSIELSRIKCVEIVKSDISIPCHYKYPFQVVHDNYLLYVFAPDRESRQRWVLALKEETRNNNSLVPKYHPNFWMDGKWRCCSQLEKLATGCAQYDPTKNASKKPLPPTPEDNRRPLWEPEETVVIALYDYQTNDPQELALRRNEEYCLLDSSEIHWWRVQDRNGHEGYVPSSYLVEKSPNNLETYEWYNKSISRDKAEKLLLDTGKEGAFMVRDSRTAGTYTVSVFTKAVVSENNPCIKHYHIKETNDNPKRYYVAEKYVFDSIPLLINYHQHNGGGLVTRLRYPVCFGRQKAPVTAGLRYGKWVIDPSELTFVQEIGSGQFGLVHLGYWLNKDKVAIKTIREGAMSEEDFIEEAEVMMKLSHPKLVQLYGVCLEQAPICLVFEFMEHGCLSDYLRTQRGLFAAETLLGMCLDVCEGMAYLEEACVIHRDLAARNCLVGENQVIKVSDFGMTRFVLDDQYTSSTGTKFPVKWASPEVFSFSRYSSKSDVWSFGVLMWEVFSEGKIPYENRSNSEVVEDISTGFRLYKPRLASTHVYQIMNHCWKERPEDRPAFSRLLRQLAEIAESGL

Chain of Insulin receptor (Homo sapiens) (P06213 28-758 limits assumed): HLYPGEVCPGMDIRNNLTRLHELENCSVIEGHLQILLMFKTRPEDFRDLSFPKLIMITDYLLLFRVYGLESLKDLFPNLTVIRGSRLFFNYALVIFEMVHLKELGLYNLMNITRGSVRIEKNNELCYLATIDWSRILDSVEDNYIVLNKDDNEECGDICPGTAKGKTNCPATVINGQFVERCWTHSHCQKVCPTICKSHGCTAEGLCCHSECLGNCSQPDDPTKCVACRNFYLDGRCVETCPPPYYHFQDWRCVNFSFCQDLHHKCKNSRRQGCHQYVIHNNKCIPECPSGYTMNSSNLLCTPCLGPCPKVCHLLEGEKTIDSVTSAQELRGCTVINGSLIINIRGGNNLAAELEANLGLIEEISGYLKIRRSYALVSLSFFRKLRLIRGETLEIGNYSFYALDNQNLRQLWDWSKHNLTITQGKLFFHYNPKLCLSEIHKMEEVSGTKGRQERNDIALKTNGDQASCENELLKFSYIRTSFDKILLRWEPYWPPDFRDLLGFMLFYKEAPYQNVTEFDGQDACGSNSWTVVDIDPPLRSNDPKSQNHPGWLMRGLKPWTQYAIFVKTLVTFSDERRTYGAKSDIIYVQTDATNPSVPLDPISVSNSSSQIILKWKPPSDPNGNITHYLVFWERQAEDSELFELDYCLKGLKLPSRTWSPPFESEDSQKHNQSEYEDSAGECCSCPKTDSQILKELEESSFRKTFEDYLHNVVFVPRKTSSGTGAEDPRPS
Chain of Insulin receptor (Homo sapiens) (P06213 763-1382 limits assumed): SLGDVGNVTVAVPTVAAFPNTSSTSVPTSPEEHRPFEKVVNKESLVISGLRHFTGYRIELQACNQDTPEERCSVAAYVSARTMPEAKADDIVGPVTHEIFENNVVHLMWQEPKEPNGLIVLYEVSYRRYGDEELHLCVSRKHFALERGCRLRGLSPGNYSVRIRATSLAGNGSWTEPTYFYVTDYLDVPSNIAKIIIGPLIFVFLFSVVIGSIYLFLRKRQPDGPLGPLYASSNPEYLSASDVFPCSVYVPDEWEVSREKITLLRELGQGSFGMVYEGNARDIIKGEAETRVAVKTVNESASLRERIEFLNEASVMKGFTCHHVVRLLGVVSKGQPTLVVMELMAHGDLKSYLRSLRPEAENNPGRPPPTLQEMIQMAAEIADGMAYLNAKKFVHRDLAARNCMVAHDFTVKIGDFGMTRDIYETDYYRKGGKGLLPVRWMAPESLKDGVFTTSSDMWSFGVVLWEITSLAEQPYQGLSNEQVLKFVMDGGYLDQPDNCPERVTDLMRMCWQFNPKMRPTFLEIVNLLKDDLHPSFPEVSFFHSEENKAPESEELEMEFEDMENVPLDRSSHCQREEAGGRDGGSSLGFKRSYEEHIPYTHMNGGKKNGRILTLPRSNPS
Chain of Insulin receptor-related protein (Homo sapiens) (P14616 27-742 limits assumed): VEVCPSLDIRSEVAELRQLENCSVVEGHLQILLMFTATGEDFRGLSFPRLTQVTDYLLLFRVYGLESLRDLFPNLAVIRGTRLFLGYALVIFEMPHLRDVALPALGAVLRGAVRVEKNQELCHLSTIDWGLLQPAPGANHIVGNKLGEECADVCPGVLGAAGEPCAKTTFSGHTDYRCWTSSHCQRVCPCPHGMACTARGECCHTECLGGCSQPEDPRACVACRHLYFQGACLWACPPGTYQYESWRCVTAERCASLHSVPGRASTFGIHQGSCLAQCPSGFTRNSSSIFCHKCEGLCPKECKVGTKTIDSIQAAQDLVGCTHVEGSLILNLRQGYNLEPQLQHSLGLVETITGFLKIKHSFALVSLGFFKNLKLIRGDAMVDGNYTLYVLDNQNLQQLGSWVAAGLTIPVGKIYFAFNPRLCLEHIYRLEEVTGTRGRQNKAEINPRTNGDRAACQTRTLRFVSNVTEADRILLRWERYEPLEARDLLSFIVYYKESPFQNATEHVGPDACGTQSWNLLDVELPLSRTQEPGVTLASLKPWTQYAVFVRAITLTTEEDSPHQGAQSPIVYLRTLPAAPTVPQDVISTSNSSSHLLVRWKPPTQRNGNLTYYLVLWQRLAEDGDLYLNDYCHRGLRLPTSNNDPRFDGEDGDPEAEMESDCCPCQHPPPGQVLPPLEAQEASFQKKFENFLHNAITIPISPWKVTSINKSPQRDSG
Chain of Insulin receptor-related protein (Homo sapiens) (P14616 747-1297 limits assumed): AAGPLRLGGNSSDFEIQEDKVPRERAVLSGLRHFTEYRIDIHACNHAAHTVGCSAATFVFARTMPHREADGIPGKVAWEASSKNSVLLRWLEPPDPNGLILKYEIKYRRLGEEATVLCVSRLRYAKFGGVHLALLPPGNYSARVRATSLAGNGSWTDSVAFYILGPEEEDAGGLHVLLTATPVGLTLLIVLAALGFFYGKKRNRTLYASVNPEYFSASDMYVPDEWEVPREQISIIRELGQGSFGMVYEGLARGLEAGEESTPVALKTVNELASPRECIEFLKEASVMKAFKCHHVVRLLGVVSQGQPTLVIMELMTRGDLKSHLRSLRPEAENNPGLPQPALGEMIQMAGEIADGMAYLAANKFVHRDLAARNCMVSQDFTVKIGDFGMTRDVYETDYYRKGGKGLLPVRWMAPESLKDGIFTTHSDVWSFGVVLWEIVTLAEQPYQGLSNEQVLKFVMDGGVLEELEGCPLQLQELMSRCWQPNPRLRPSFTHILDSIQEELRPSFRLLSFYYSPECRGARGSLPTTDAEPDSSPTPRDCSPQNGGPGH
Chain of Interleukin-1 receptor-associated kinase 1 (Homo sapiens) (P51617 whole entry, looked up): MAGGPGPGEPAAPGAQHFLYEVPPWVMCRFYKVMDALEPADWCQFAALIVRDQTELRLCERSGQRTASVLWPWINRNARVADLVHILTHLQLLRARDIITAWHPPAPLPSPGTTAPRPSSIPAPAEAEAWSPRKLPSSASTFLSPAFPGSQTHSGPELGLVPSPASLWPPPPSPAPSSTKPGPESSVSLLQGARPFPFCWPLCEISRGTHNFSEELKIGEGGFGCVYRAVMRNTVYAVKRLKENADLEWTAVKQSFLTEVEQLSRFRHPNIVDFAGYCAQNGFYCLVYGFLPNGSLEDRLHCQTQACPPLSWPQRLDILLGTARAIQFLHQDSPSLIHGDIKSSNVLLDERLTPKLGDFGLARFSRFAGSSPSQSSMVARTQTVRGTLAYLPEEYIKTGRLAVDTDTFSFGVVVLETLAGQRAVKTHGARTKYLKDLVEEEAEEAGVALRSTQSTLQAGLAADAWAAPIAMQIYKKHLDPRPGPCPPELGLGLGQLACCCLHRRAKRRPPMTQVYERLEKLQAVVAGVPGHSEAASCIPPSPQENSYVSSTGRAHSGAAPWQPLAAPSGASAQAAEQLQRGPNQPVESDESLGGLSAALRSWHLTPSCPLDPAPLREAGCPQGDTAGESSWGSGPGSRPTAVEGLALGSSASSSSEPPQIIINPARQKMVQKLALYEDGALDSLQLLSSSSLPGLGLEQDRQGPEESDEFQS

Compound | residual activity [1] [%] | residual activity [2] [%] | residual activity [3] [%] | residual activity [4] [%] | residual activity [5] [%] | residual activity [6] [%] | residual activity [7] [%] | residual activity [8] [%] | residual activity [9] [%] | residual activity [10] [%]
CO[C@H]1C[C@@H]2CC[C@@H](C)[C@@](O)(O2)C(=O)C(=O)N2CCCC[C@H]2C(=O)O[C@H]([C@H](C)C[C@@H]2CC[C@@H](O)[C@H](OC)C2)CC(=O)[C@H](C)/C=C(\C)[C@@H](O)[C@@H](OC)C(=O)[C@H](C)C[C@H](C)/C=C/C=C/C=C/1C | 89 | 92 | 101 | 74 | 71 | 107 | 154 | 126 | 99 | 101
N#C/C(=C(\N)Sc1ccc(N)cc1)c1ccccc1C(F)(F)F | 102 | 102 | 92 | 91 | 112 | 83 | 81 | 105 | 101 | 100
O=C1NC(=O)/C(=C/c2ccc3c(c2)OC(F)(F)O3)S1 | 103 | 104 | 98 | 102 | 80 | 111 | 106 | 139 | 99 | 103
COc1cccc(-c2cc(=O)c3ccccc3o2)c1N | 94 | 96 | 92 | 98 | 96 | 109 | 94 | 106 | 91 | 108
Cn1cnc2cc3c(Nc4cccc(Br)c4)ncnc3cc21 | 103 | 102 | 100 | 102 | 73 | 77 | 46 | 125 | 78 | 104
CCC(=O)Nc1ccc2ncnc(Nc3cccc(Br)c3)c2c1 | 79 | 102 | 100 | 89 | 83 | 96 | 91 | 111 | 79 | 106
CN(C)c1ccc(/C=C2\C(=O)Nc3ccccc32)cc1 | 65 | 93 | 71 | 118 | 91 | 92 | 46 | 111 | 23 | 98
Oc1n[nH]c2nnc(-c3c(-c4ccccc4)nn4ccccc34)cc12 | 12 | 89 | 75 | 99 | 103 | 75 | 89 | 25 | 2 | 99
Nc1cccc(-c2cc3c(Oc4cccc(O)c4)ncnc3[nH]2)c1 | 46 | 103 | 78 | 69 | 20 | 79 | 69 | 98 | 58 | 68
CC(C)n1cnc2/c(=N/c3cccc(Cl)c3)nc(NCCO)[nH]c21 | 36 | 68 | 17 | 76 | 34 | 44 | 14 | 96 | 35 | 76
C[C@@H](N)[C@H]1CC[C@H](C(=O)Nc2ccncc2)CC1 | 109 | 104 | 97 | 100 | 98 | 101 | 95 | 103 | 101 | 106
COc1ccc(C(=O)Nc2sc3c(c2C(N)=O)CCCC3)cc1OC | 82 | 96 | 96 | 92 | 86 | 54 | 52 | 116 | 90 | 101
Cc1cncc2cccc(S(=O)(=O)N3CCCN(C(=O)CN)C[C@H]3C)c12 | 70 | 97 | 76 | 82 | 67 | – | – | – | – | –
O=Nc1c(-c2c(O)[nH]c3ccccc23)[nH]c2ccccc12 | 10 | 35 | 19 | 60 | 11 | 41 | 6 | 2 | 1 | 19
O=C1Nc2ccccc2/C1=C1/Nc2ccccc2/C1=N\OCCC(O)CO (stereo not given) | 4 | 10 | 4 | 31 | 23 | 16 | 0 | 2 | 2 | 24
COc1ccc(CNc2nc(N(CCO)CCO)nc3c2ncn3C(C)C)cc1 | 85 | 90 | 77 | 91 | 107 | 71 | 71 | 92 | 87 | 94
Cc1cc(Nc2nc(-c3ccccc3)nc3ccccc23)n[nH]1 | 5 | 36 | 7 | 69 | 23 | 45 | 12 | 8 | 1 | 5
